Among the data in PubChem BioAssay AID1259415 (National Center for Advancing Translational Sciences (NCATS), 2018) are activity change, negative = inhibition values, retold here.

Molecules are shown by their SMILES. In all, about 410,000 compounds went through this assay and about 18,000 (4.4%) were called active. Roughly 7% stayed inconclusive and do not appear here. What follows is part of a selection rich in actives, with near analogues and random picks from the rest. Unmarked numbers belong to inactive results. No stated cut-off is given here; in the data, active means activity change below about -60%; inconclusive means no clear call, values can overlap the other calls; inactive means above about -39%.
On the % scale 0 is the no-effect control and ±100 the full control effect.

This assay in a line: qHTS Assay for inhibitors of the human cytomegalovirus (HCMV). As to conditions: HFF cells, HCMV-luciferase reporter, 72 h; at 57.5 µM; hits give low values. An excerpt: NCGC Assay Overview: Infection with human cytomegalovirus (HCMV) continues to pose significant threats for pregnant women and immunocompromised hosts. HCMV causes serious morbidity and mortality in transplant recipients, and congenital HCMV is the leading infectious cause of mental retardation and deafness in children. In the 1990s, the annual costs associated with the disease burden of congenital CMV were estimated at around $2 billion. A HCMV vaccine is not available yet and HCMV therapies result in intolerable side effects and emergence of drug resistant viruses. […] Towards this goal we have developed and characterized a luciferase HCMV reporter that was initially used in 96 well plates and then optimized to 1536-well plates for utilization in screening of the MLSMR collection, the NGCG diversity collection and the NCGC Pharmaceutical Collection of approved and investigational drugs.
NCGC Assay Protocol Summary:
This is a cell-based assay for HCMV inhibition in HFFs cells. The screening used 2 compound doses and the HCMV-luciferase at MOI of 1 PFU/cell. Cells were treated and infected with HCMV. At 72 h post infection cell lysates were collected and luciferase activity was determined using the Glomax-Multi + Detection System (Promega, Madison, WI). Data were normalized to the controls for basal activity (buffer only) and known HCMV inhibitors Salinmoycin.
1536-well assay protocol for the assay:
(1) Add 3 ul CMV/HFF cell culture. 1000 cells/well in DMEM nirmal media.
(2) Incubate 16 hr at 37C.
(3) Add 23 nl control compound, 10uM of Salinomycin.
(4) Add 23 nl compounds in DMSO solution.
(5) Add 3 ul CMV suspension. Final 1 puf/ul, Virus stock 2000pfu/ul
(6) Incubate 72 hrs at 37C.
(7) Add 4 ul OneGlo Luc Reagent.
(8) Incubate 5 min at room temperature.
For `Cc1cccc(N2CCN(C(=O)c3oc(=O)c4ccccc4c3-c3ccccc3)CC2)c1C`, the activity change, negative = inhibition is 4.74%. With `CC(NC(=O)COc1cccnc1[N+](=O)[O-])c1ccc(Cl)cc1Cl` (stereo unspecified), the activity change, negative = inhibition was -23.4%. Then `Cc1ccc(N2CC(NC(=O)Cc3cccs3)CC2=O)cc1` (stereo unspecified), with 76%. As for `O=C(CN1c2ccccc2S(=O)(=O)c2ccccc21)Nc1cccc(C(F)(F)F)c1`, the figure is 14.4%.

Take `COc1ccc(S(=O)(=O)N2CCCCC2c2cc(C(=O)NCc3ccc(F)cc3)no2)cc1` (stereo unspecified): the activity change, negative = inhibition is -15%. As for `COc1ccc(-c2cnc(SCCNC(=O)c3ccc4c(c3)OCO4)[nH]2)cc1`, the figure is -28.5%; as for `COc1ccc(CCNC(=O)c2ccc(CS(=O)(=O)c3ccc(Br)cc3)o2)cc1OC`, -92.4% (active).

As to `CCOc1cc(C2C(C(=O)OC)=C(C)NC3=C2C(=O)c2ccccc23)ccc1O` (stereo unspecified), the activity change, negative = inhibition is -8.78%. As for `O=C(/C=C/c1ccccc1[N+](=O)[O-])OCC(=O)N1CCCC1`, the figure is 11.1%; as for `CCCCN1C(N)=NC[C@@H]1CC1CCCCC1`, -18.4%; as for `COc1ccc(S(=O)(=O)c2c(Nc3ccc(C)cc3)sc(C(=O)c3ccc(C)cc3)c2N)cc1`, -10.2%.

Consider `Cc1ccccc1-c1nc(NC(C)C)nc2cc(-c3ccccc3)sc12`, for which the activity change, negative = inhibition is -8.38%. As for `Cc1ccc(C2CC2C(=O)NN)cc1` (stereo unspecified), the figure is 7.91%; as for `COc1ccc(NC(=O)C2CCCN(S(=O)(=O)c3cccc4nonc34)C2)cc1Cl` (stereo unspecified), -11.9%. As for `O=C(CCNC(=O)c1ccc(Br)cc1)Nc1cccc(S(=O)(=O)N2CCCCC2)c1`, the figure is -23.8%; as for `CCN(CC)CCNC(=O)CN1N=C(c2ccc(OC)cc2)CCC1=O`, 29.3%; as for `Oc1ccc(-c2nc3ccc(Cl)cn3c2Nc2ccc3c(c2)OCO3)cc1`, 12.9%. As for `O=C(Nc1ccc(S(=O)(=O)N2CCOCC2)cc1)C1CCN(S(=O)(=O)c2ccc(Cl)cc2)CC1`, the figure is -78.5% (active); as for `Cc1ccc(C)c(-n2nnnc2SCC(=O)c2c(N)n(C)c(=O)n(C)c2=O)c1`, -19.3%. With `CC[C@]12c3[nH]c4cc(CCC(=O)N(C)C)ccc4c3CCN1C(=O)[C@@H](CC(=O)NCCCN(C)C)C[C@@H]2C(=O)N1CCN(C(=O)c2ccco2)CC1`, the activity change, negative = inhibition is -18.4%.

Turning to `Cc1cc(Cl)ccc1C(=O)C1CCCN(C(=O)c2nonc2C)C1` (stereo unspecified), the activity change, negative = inhibition was -27.9%. Then `Cc1ccccc1-n1c(C)cc(/C=N/NC(=O)c2ccc(CN3CCOCC3)cc2)c1C`, with -25.2%. Take `COc1ccc(Cn2ccn(CC(=O)Nc3cc(C)ccc3C)c(=O)c2=O)cc1`: the activity change, negative = inhibition is 15.8%.

In the case of `COc1cccc(-c2cc(C(=O)Nc3ccc(C)cc3)[nH]n2)c1`, the activity change, negative = inhibition is 11.2%. Take `O=C(CCN1CCCO1)N1CCCC(N2CCN(c3cccc(C(F)(F)F)c3)CC2)C1` (stereo unspecified): the activity change, negative = inhibition was 69.3%.

Regarding `CN(C)CCCN(C(=O)c1ccc(S(=O)(=O)N2CCCc3ccccc32)cc1)c1nc2ccc(F)cc2s1`, the activity change, negative = inhibition is -113% (active). As for `O=C(COC(=O)C1(c2ccc(F)cc2)CCCC1)N1CCNC1=O`, the figure is -24.2%; as for `Cc1cc(C)c(NC(=O)CSc2nc3nccnc3c(=O)n2CCc2c[nH]c3ccccc23)c(C)c1`, -19.7%; as for `COc1ccccc1NC(=O)C1CCCN1S(=O)(=O)c1ccc(Cl)cc1` (stereo unspecified), 0.0905%. Then `COC(=O)C[C@H]1C=C[C@H](NC(=O)c2ccc(F)cc2)[C@@H](CO)O1`, with 21.6%. Then `N#C/C(=C\c1ccc(-c2cccc([N+](=O)[O-])c2)o1)C(=O)NCCN1CCOCC1`, with -67.8% (active); and `COc1cc(C(=O)Nc2cc(C(F)(F)F)ccc2-n2cncn2)cc(OC)c1OC`, with -20%; and `Cn1c(CCc2ccccc2)nnc1SCC(N)=O`, with 8.58%. Turning to `Cc1ccc(NC(=O)c2oc3ccc(S(=O)(=O)N4CCCCC4)cc3c2C)cc1Cl`, the activity change, negative = inhibition was -4.09%. Then `CCOCCC(=O)Nc1ccc2c(c1)c(=O)n(C)n2-c1ccc2ccccc2c1`, with -74.6% (active); and `COc1cc(C(C(=O)NC2CCCC2)N(Cc2ccccc2)C(=O)c2snc(C(N)=O)c2N)ccc1O` (stereo unspecified), with -99.2% (active); and `Cn1c2ccccc2c2cc(/C=C(\NC(=O)c3ccccc3)C(=O)NCC(=O)O)ccc21`, with -0.653%. Regarding `CCC(CC)c1nn2cc(-c3ccccc3)nc2s1`, the activity change, negative = inhibition was -21.9%. Then `COC(=O)C(C)N(C#N)c1nc(C)nc(C)n1` (stereo unspecified), with -110% (active); and `Cc1cc(NC(=O)C(C)SCC(=O)Nc2ccccc2N2CCCCC2)no1` (stereo unspecified), with -18.8%; and `CCOc1ccc(N(C)S(=O)(=O)c2cc(-c3cnc(C)o3)ccc2OC)cc1`, with -20.5%. As for `COc1ccc(Cl)cc1S(=O)(=O)N1CCC(c2ccncc2)CC1`, the figure is -32.1%.

For `COc1cc(C(=O)Nc2cc(C(F)(F)F)ccc2N2CCOCC2)ccc1O`, the activity change, negative = inhibition is 37.5%.

Turning to `O=C(OCc1nc2ccccc2[nH]1)C1CCCCC1`, the activity change, negative = inhibition was 4.12%.

As to `Cc1ccc(-c2cc(C(F)(F)F)c(C#N)c(SCC(=O)Nc3ccccc3)n2)cc1`, the activity change, negative = inhibition was 1.85%. As for `COc1ccccc1-c1noc(CSc2nnc(-c3ccccc3)n2-c2ccc(C)c(C)c2)n1`, the figure is 4.88%.
